The supplement of paper PMC10849652
Targets with a hit are over-represented here; the source holds about 8,800 in all. About 0.5% of all pairs of compound and target were hits. A number with no mark means an inactive call.

Experiments:
Assay in all cases: log2 fold change, soluble protein after heating vs DMSO (PISA); higher = thermal stabilisation; K562 lysate, 10 uM; active = over 0.2 and 3.5 SD of the protein, either way, in both replicates (recomputed)
vemurafenib = compound: CCCS(=O)(=O)Nc1ccc(F)c(C(=O)c2c[nH]c3ncc(-c4ccc(Cl)cc4)cc23)c1F [vemurafenib]
How it was run: (§1)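 Values give the log-two fold change in thermal stability against solvent controls, from duplicates. Crude K562 extract at 1 mg/mL protein, made by dounce homogenisation in PBS pH 7.4 with 1 mM MgCl2, was treated with 10 μM compound for 30 min. After 3 min heating across 48°C-58°C, aliquots were pooled, adjusted to 0.5% NP-40 at 4°C and centrifuged at 21,000xg for 90 min. The supernatant was measured by TMTpro 16plex LC-MS/MS with channel sums equalised.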

[1] = compound: CCCS(=O)(=O)Nc1ccc(F)c(C(=O)c2c[nH]c3ncc(Cl)cc23)c1F
How it was run: as §1

barasertib = compound: CCN(CCCOc1ccc2c(Nc3cc(CC(=O)Nc4cccc(F)c4)[nH]n3)ncnc2c1)CCOP(=O)(O)O [barasertib]
How it was run: as §1

[2] = compound: CC[C@@H]1C(=O)N(C)c2cnc(Nc3ccc(C(=O)NC4CCN(C)CC4)cc3OC)nc2N1C1CCCC1
How it was run: as §1

volasertib = compound: CC[C@@H]1C(=O)N(C)c2cnc(Nc3ccc(C(=O)N[C@H]4CC[C@H](N5CCN(CC6CC6)CC5)CC4)cc3OC)nc2N1C(C)C [volasertib]
How it was run: as §1

[3] = compound: CCn1c(C(=O)N(C2CC2)C2CC2)cc2c3c(ncn3C)c(Nc3cc(C)n(C)n3)nc21
How it was run: as §1

[4] = compound: CCn1cc(-c2ccnc3[nH]c(-c4cccc(CN(C)C)c4)cc23)c(-c2ccc(NC(=O)N(C)C)cc2)n1
How it was run: as §1

[5] = compound: CN1CCC(CNc2ccc3ncc(-c4cccc(OC(F)(F)F)c4)n3n2)CC1
How it was run: as §1

saracatinib = compound: CN1CCN(CCOc2cc(OC3CCOCC3)c3c(Nc4c(Cl)ccc5c4OCO5)ncnc3c2)CC1 [saracatinib]
How it was run: as §1

sotrastaurin = compound: CN1CCN(c2nc(C3=C(c4c[nH]c5ccccc45)C(=O)NC3=O)c3ccccc3n2)CC1 [sotrastaurin]
How it was run: as §1

alvocidib = compound: CN1CC[C@H](c2c(O)cc(O)c3c(=O)cc(-c4ccccc4Cl)oc23)[C@H](O)C1 [alvocidib]
How it was run: as §1

Tubastatin A = compound: CN1CCc2c(c3ccccc3n2Cc2ccc(C(=O)NO)cc2)C1 [Tubastatin A]
How it was run: as §1

[6] = compound: CNC(=O)C1=CC=CC=C1NC2=NC(=NC=C2Cl)NC3=C(C=C(C=C3)N4CCOCC4)OC
How it was run: as §1

defactinib = compound: CNC(=O)c1ccc(Nc2ncc(C(F)(F)F)c(NCc3nccnc3N(C)S(C)(=O)=O)n2)cc1 [defactinib]
How it was run: as §1

[7] = compound: CNc1nc(-c2ccc3c(N)n[nH]c3c2)cc(N2C[C@@H](C(=O)NC3CCCCC3)CC[C@H]2C)n1
How it was run: as §1

encorafenib = compound: COC(=O)N[C@@H](C)CNc1nccc(-c2cn(C(C)C)nc2-c2cc(Cl)cc(NS(C)(=O)=O)c2F)n1 [encorafenib]
How it was run: as §1

[8] = compound: COC(=O)[C@H](CCSC)NC(=O)C1=C(C=C(C=C1)NC[C@H](CS)N)C2=CC=CC=C2
How it was run: as §1

alisertib = compound: COc1cc(Nc2ncc3c(n2)-c2ccc(Cl)cc2C(c2c(F)cccc2OC)=NC3)ccc1C(=O)O [alisertib]
How it was run: as §1

[9] = compound: COc1cc2nc(-c3cc(F)ccc3O)nc(N[C@@H]3CNC[C@H]3C(C)(C)O)c2cc1OC
How it was run: as §1

gefitinib = compound: COc1cc2ncnc(Nc3ccc(F)c(Cl)c3)c2cc1OCCCN1CCOCC1 [gefitinib]
How it was run: as §1

UniProt P19367, sequence (P19367 whole entry, looked up): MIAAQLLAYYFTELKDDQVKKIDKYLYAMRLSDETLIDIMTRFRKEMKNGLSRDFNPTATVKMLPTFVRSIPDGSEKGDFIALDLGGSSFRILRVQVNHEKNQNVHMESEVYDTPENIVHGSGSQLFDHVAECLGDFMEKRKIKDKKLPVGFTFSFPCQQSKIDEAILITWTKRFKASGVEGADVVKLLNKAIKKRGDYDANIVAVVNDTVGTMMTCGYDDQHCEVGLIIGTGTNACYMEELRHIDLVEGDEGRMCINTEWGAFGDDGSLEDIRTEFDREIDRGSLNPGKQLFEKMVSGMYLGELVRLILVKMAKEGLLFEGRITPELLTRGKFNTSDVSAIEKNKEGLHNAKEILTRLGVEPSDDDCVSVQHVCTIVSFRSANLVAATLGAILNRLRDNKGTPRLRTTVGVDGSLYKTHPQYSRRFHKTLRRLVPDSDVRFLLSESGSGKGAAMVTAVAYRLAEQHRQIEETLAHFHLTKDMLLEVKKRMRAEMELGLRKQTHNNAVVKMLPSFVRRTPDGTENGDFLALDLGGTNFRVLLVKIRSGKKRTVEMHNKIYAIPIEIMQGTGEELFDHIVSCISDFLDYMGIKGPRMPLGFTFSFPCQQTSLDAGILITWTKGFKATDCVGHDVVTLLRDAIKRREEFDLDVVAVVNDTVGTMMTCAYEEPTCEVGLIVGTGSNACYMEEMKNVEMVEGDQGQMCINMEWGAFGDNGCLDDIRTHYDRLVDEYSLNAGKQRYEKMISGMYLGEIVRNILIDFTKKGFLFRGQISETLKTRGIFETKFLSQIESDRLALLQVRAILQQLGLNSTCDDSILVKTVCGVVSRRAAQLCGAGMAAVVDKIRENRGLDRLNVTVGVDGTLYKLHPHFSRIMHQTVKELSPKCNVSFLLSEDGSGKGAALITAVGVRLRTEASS
UniProt P41252, sequence (P41252 whole entry, looked up): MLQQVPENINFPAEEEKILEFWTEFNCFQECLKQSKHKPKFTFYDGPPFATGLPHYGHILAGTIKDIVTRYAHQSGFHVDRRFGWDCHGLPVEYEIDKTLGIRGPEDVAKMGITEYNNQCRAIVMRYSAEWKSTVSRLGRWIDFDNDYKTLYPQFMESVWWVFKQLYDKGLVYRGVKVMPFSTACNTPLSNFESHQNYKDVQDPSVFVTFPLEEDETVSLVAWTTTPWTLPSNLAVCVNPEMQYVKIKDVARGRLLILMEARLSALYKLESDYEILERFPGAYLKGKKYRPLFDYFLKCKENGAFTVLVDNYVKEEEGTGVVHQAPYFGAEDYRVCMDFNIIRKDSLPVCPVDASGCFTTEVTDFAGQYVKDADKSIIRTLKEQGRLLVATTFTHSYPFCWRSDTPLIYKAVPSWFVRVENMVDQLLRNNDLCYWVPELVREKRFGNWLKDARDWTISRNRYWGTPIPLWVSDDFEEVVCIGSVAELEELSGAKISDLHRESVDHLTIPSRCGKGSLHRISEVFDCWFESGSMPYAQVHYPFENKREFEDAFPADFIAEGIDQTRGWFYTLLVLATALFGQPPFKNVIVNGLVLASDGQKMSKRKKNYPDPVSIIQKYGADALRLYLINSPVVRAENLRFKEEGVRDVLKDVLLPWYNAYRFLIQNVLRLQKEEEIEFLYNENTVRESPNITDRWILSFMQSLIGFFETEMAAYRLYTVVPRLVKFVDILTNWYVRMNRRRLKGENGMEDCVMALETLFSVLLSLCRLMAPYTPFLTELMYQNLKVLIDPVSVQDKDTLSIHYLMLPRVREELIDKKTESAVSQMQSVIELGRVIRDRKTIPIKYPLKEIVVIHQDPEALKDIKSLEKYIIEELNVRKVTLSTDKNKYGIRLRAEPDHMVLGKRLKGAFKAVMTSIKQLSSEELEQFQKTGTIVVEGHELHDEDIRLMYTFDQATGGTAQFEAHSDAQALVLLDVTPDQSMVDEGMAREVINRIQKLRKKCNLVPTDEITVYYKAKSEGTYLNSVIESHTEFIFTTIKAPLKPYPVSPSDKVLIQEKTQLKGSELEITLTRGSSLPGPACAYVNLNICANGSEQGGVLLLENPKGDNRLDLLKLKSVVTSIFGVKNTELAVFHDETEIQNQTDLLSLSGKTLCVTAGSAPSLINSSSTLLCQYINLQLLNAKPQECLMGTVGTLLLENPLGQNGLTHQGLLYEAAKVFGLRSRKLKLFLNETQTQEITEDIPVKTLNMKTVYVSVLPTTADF
UniProt Q27J81, sequence (Q27J81 whole entry, looked up): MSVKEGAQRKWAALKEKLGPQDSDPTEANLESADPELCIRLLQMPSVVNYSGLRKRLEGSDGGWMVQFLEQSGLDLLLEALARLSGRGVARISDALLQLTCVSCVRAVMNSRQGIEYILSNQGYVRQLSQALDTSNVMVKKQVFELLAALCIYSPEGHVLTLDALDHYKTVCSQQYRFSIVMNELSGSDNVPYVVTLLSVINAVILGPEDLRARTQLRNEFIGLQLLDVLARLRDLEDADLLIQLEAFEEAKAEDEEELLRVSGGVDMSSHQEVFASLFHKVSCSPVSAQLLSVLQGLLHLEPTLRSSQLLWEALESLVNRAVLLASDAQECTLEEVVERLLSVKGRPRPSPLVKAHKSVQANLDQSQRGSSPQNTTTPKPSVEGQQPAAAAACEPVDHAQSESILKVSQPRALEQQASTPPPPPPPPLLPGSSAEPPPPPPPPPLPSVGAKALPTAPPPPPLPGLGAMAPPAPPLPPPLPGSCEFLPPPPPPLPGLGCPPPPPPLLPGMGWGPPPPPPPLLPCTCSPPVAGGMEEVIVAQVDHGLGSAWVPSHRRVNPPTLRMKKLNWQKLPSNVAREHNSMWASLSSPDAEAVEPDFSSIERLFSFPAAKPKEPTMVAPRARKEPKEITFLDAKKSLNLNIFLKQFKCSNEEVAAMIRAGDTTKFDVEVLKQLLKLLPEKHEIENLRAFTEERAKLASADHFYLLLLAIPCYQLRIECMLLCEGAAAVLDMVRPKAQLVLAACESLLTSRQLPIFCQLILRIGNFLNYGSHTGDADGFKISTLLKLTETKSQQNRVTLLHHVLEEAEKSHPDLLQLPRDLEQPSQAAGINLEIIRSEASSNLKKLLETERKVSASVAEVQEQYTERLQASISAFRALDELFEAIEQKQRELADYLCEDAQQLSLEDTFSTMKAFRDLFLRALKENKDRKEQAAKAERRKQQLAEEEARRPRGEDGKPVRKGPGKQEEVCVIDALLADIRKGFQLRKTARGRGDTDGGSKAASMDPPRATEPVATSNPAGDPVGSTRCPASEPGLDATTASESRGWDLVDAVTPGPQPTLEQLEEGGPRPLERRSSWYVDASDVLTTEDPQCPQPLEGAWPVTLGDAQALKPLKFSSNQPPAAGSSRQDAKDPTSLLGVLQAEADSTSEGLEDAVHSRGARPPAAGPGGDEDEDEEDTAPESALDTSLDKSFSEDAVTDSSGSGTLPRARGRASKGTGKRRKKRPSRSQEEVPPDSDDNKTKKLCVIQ
UniProt P26583, sequence (P26583 whole entry, looked up): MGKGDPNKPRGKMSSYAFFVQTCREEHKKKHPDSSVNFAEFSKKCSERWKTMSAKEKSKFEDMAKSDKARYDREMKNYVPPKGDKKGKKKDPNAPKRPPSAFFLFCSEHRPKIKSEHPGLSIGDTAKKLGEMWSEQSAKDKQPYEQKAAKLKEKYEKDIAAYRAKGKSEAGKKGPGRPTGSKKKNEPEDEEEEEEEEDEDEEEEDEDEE
UniProt P49840, sequence (P49840 whole entry, looked up): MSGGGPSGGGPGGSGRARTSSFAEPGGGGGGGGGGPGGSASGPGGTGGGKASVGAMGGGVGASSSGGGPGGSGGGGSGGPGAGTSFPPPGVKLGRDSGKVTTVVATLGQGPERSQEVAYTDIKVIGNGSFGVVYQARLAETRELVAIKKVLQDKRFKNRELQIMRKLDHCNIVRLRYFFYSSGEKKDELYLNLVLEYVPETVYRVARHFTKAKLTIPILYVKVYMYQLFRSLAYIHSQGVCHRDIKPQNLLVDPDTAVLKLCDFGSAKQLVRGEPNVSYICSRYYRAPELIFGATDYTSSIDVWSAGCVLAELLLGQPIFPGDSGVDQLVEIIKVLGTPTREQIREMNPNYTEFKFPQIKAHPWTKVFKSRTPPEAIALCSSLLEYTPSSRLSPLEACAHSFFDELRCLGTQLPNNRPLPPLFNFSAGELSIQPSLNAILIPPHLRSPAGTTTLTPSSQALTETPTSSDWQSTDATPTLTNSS
UniProt Q9P2X3, sequence (Q9P2X3 whole entry, looked up): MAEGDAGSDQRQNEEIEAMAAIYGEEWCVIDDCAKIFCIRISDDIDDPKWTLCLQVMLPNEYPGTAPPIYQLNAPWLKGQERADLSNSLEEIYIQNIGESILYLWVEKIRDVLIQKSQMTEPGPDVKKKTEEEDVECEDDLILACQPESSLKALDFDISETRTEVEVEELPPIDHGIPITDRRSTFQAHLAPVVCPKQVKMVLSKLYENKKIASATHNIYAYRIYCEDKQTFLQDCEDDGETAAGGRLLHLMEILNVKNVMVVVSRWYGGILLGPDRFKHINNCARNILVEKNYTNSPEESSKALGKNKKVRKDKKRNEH
UniProt P02724, sequence (P02724 whole entry, looked up): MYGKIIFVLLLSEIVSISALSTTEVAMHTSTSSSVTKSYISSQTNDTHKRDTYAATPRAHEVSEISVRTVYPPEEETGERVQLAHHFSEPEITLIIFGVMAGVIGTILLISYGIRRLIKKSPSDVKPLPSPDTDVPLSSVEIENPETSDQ
UniProt Q99729, sequence (Q99729 whole entry, looked up): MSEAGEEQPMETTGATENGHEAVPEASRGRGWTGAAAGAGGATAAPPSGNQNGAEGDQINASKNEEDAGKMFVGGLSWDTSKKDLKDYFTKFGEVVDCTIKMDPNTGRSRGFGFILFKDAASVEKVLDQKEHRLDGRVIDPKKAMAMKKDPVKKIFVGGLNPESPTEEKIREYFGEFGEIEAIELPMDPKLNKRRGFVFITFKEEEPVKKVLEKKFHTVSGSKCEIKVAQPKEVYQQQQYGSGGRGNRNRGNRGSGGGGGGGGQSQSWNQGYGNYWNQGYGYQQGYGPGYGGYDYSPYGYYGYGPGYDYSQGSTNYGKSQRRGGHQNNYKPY

Target	log2 fold change (vemurafenib)	log2 fold change [1]	log2 fold change (barasertib)	log2 fold change [2]	log2 fold change (volasertib)	log2 fold change [3]	log2 fold change [4]	log2 fold change [5]	log2 fold change (saracatinib)	log2 fold change (sotrastaurin)	log2 fold change (alvocidib)	log2 fold change (Tubastatin A)	log2 fold change [6]	log2 fold change (defactinib)	log2 fold change [7]	log2 fold change (encorafenib)	log2 fold change [8]	log2 fold change (alisertib)	log2 fold change [9]	log2 fold change (gefitinib)
HADHA (UniProt P40939)	0.019	-0.002	-0.103	-0.024	0.09	-0.036	0.012	0.071	-0.04	-0.025	-0.011	-0.003	0.069	-0.042	0.037	-0.063	0.088	-0.017	-0.041	0.021
GYPA (UniProt P02724)	-0.011	-0.008	0.254	0.188	0.009	-0.081	0.587 (active)	-0.259	0.01	0.011	0.311	0.068	0.005	0.063	0.207	-0.004	-0.015		0.06	
INPP4A (UniProt Q96PE3)	-0.03	0.011	0.382 (active)	-0.017	-0.034	0.031	0.021	0.015	-0.025	-0.008	-0.032	-0.051	0.033	0.046	0.009	0.01	-0.019	-0.026	0.01	-0.033
HECTD4 (UniProt J3KPF0)	0.04	0.035	0.014	0.009	-0.09	0.037	0.007	0.043	0.006	-0.024	-0.027	-0.075	0.001	0.012	-0.017	-0.072	0.146	0.013	0.045	-0.043
HNRNPAB isoform 3 (UniProt Q99729)	0.018	-0.001	-0.003	0.033	0.019	0.011	-0.096	-0.004	0.027	-0.013	-0.018	0.021	-0.018	0.017	0.043	-0.012	-0.016	-0.035	0	0.03
IARS (UniProt P41252)	0.004	0.011	0.026	-0.086	-0.079	0.048	0.044	-0.111	0.006	0.014	0.006	-0.134	0.01	0.02	-0.03	0	0.134	0.02	0.008	-0.021
INF2 (UniProt Q27J81)	0	-0.059	0.104	-0.07	-0.052	-0.01	-0.064	-0.045	0.036	0.019	-0.027	-0.062	0.022	0.117	-0.104	-0.068	0.083	-0.008	-0.01	-0.009
HMGB2 (UniProt P26583)	0.003	0.017	-0.019	0.037	0.014	0.018	0.283 (active)	-0.273 (active)	0.007	-0.04	0.134	0.027	0.023	0.003	0.016	-0.006	-0.081	-0.044	-0.022	-0.028
IMPACT (UniProt Q9P2X3)	0.158	-0.117	-0.014	-0.095	0.053	0.133	0.003	-0.122	0.001	0.058	0.002	-0.04	-0.006	0.013	-0.05	0.063	-0.083	-0.024	-0.044	0.167
INTS7 (UniProt Q9NVH2)	-0.059	-0.058	0.335	-0.073	0.013	0.028	0.027	0.039	0.005	-0.057	-0.012	0.008	-0.025	-0.125	-0.017	0.067	0.017	-0.022	-0.018	0.028
GSK3A (UniProt P49840)	-0.013	0.006	-0.04	-0.015	-0.01	0.026	-0.133	0.154	0.01	0.535 (active)	0.53 (active)	-0.089	0.05	0.353	-0.042	0.161	-0.118	-0.03	-0.015	0.003
GUSB (UniProt P08236)	0.013	0.028	-0.024	-0.049	0.053	0.027	-0.561 (active)	0.355 (active)	-0.008	0.038	-0.278	0.022	0.017	0.015	-0.027	0.089	-0.019	0.089	0.071	-0.049
HK1 isoform 2 (UniProt P19367)	0.009	0.003	0.012	-0.023	-0.004	0.014	-0.008	-0.013	-0.015	0.004	-0.001	-0.038	-0.009	0.001	-0.011	0.003	0.004	0.017	-0.007	-0.011
IMPDH2 (UniProt P12268)	0.015	0.009	-0.056	-0.015	0.012	0.039	0.11	0.01	-0.001	-0.005	0.026	-0.226 (active)	0.013	0.03	0.017	0.021	-0.501 (active)	0.029	-0.015	-0.023
HDAC6 (UniProt Q9UBN7)	-0.02	0.01	-0.017	-0.035	-0.047	-0.023	0.073	-0.011	-0.011	0.008	-0.006	0.11	-0.015	-0.003	-0.013	-0.017	0.06	0.013	0.001	-0.012
IARS2 (UniProt Q9NSE4)	-0.007	-0.005	0.037	-0.003	0.312 (active)	-0.013	0.198	-0.032	-0.002	0.003	0.072	0.021	-0.026	0.004	-0.003	-0.006	0.014	-0.013	-0.011	0.004
